In the library only some 3.8% were active in any assay of this set; here they are far more common.
697 NFkB inh: lowers PMA/ionomycin-induced NF-kB signal in 697 B cells | inhibition, % at 4 µM | 330,000 tested, 0.33% active | 697 B-cell NF-kB luciferase reporter, 16 h; in the data active means inhibition above about 35%
Jurkat NFkB inh: inhibitors of the PMA/ionomycin-induced NF-kB reporter in Jurkat cells | PMA/ionomycin-induced NF-kB luciferase reporter, luminescence | inhibition, % at 4 µM | 330,000 tested, 0.53% active | AID 435003; in the data active means inhibition above about 50%
Beta cell apopt: beta cell apoptosis inhibition; INS-1E cytokine-induced death, ATP luminescence, 48 h; percent of positive-control rescue, neutral wells zero; protection from apoptosis, % (test concentration not listed); 300,000 tested, 0.8% active; AID 435005;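 active means Every replicate reaches about 75%, or at least half do and their mean reaches it too, limit read from the data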;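 further: 0% = cytokine-treated negative control wells and 100% = positive control rescue; higher means more ATP so stronger rescue from cytokine killing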
Mdm2-MdmX inh: human Mdm2/MdmX binding inhibition | O15151+Q00987 | SaOS-2 split-luciferase Mdm2/MdmX complementation, luminescence | inhibition, % at 8 µM | 330,000 tested, 3% active | AID 485346;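 active means inhibition of at least 50% at 8 µM in the primary screen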
Target sequence (O15151 whole entry, looked up): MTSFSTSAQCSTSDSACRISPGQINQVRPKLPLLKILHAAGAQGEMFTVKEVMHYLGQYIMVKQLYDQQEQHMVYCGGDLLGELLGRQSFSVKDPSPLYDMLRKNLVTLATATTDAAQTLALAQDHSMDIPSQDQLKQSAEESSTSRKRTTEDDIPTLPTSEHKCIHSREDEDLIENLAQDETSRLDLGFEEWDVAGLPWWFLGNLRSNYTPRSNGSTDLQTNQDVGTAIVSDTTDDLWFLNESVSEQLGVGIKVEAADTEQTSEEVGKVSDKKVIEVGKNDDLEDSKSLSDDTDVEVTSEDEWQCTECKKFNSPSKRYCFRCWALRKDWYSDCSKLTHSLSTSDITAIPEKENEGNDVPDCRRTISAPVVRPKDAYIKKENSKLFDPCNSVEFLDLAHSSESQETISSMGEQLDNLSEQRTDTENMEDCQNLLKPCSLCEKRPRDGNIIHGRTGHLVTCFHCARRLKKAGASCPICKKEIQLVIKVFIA
Target sequence (Q00987 whole entry, looked up): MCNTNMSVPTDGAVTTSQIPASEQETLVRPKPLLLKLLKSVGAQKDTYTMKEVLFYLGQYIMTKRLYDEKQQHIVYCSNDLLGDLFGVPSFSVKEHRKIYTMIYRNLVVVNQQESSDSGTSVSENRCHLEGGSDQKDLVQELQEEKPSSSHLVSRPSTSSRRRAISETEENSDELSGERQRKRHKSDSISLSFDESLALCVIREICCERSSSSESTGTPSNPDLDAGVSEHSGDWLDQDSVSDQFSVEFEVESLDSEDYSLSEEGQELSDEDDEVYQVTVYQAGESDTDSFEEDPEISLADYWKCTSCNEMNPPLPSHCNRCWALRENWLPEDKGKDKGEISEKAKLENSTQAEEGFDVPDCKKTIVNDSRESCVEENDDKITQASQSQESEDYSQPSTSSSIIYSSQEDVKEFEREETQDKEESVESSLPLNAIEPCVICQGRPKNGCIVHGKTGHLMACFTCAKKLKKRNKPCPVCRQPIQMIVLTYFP
A1 inh: inhibitors of the anti-apoptotic protein A1, read as caspase activation | MEF A1-2A-BIM cells, Caspase-Glo 3/7 luminescence, 3 h; percent of clofoctol response, vehicle zero | 330,000 tested, 0.066% active | AID 2462 | caspase activation, % (test concentration not listed);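 active means over half of replicate activation scores above 10%, or exactly half above 10 with the replicate mean above 10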
NTR1 ag: agonists of human neurotensin receptor NTR1. 330,000 tested, 0.17% active. NTR1-U2OS beta-arrestin-GFP spot imaging, agonist mode. activation, % at 20 µM. AID 493036;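 active means activation at or above 40% of the spot to cytoplasm intensity ratio, with at least 20 cells analyzed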;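 further: 0% = DMSO without peptide and 100% = 100 nM NTR1 peptide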
Mdm2 MdmX conf: human Mdm2/MdmX binding inhibition, confirmed | shares compounds with Mdm2-MdmX inh | luminescent assay | inhibition, % at 8 µM | 10,000 tested, 55% active; in the data active means inhibition above about 40%
FLuc counter: counter-screen for Mdm2/MdmX inhibitors: full-length luciferase; inhibition, % at 8 µM; SaOS-2 full-length luciferase counterscreen, luminescence; shares compounds with Mdm2-MdmX inh; 6,200 tested, 77% active;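 active means mean inhibition at 8 µM reaching about 37%, which flags the compound as non-specific, limit read from the data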;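 further: p53-null SaOS-2 cells with luciferase driven by a doxycycline-inducible promoter; compound on cells about two nights before reading with doxycycline added after day one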
An asterisk follows results filed as active.

What do the screens show for `COc1cc(OC)cc(-c2sc3ccc(OC)cc3c2C#CC2(N)CCCCC2)c1`?
697 NFkB inh: 11.0; Jurkat NFkB inh: 6.2; Beta cell apopt: 6.5; Mdm2-MdmX inh: 95.7*; A1 inh: 0.7; NTR1 ag: 11.9; Mdm2 MdmX conf: 24.6

How did COC(=O)c1c(C)[nH]c(C(=O)OCC(=O)c2c(N)n(CC(C)C)c(=O)n(C)c2=O)c1C do in these assays?
697 NFkB inh: -13.8; Jurkat NFkB inh: 3.8; Beta cell apopt: 8.3; Mdm2-MdmX inh: 28.9; A1 inh: 0.3; NTR1 ag: 4.4

Results for Cc1ccc(-c2nc(C(Cl)Cl)c3ccccc3n2)cc1 ?
697 NFkB inh: -171.9; Jurkat NFkB inh: 10.6; Beta cell apopt: 93.7*; Mdm2-MdmX inh: 95.5*; A1 inh: 0.5; NTR1 ag: 12.1; Mdm2 MdmX conf: 48.8*; FLuc counter: 15.1

How did CNc1nc(-c2ccccc2)nnc1C(F)(F)F do in these assays?
697 NFkB inh: 6.5; Jurkat NFkB inh: 6.9; Mdm2-MdmX inh: 6.6; A1 inh: 0.8; NTR1 ag: -0.9

How did O=C(CN1C(=O)S/C(=C\C=C\c2ccccc2)C1=O)Nc1ccc(O)cc1 do in these assays?
697 NFkB inh: -56.0; Jurkat NFkB inh: -3.0; Beta cell apopt: 16.4; Mdm2-MdmX inh: 77.8*; A1 inh: -1.2; NTR1 ag: 13.5; Mdm2 MdmX conf: 41.9*; FLuc counter: 80.6*

What do the screens show for `Cc1ccc(C(=O)NCCN2C3=NC[C@@H](Cc4ccccc4)N3C[C@H]2Cc2ccc(O)cc2)cc1Br`?
697 NFkB inh: 13.2; Jurkat NFkB inh: -4.2; Beta cell apopt: 12.1; Mdm2-MdmX inh: 81.2*; A1 inh: 0.4; NTR1 ag: 17.8; Mdm2 MdmX conf: 25.4

Results for O=C(Cc1ccccc1)Nc1ccc(NC(=O)c2ccco2)nc1 ?
697 NFkB inh: -41.2; Jurkat NFkB inh: -68.6; Mdm2-MdmX inh: -126.7; A1 inh: -2.6; NTR1 ag: -0.3

Results for O=C(CCNC(=O)c1ccc(Br)cc1)NCCCN1CCCC1=O ?
697 NFkB inh: 9.0; Jurkat NFkB inh: 1.4; Beta cell apopt: -4.7; Mdm2-MdmX inh: -5.0; A1 inh: 1.3; NTR1 ag: 2.3

How did Cc1ccc(NC(=S)N=Nc2c(O)n(C)c3ccc(S(=O)(=O)N4CCOCC4)cc23)cc1C do in these assays?
697 NFkB inh: -21.7; Jurkat NFkB inh: -1.8; Mdm2-MdmX inh: 52.0*; A1 inh: -1.4; NTR1 ag: -0.8; Mdm2 MdmX conf: 40.9*; FLuc counter: 47.8*

Results for CCN1C(=NCC(C)C)N[C@@H](c2cccc(C(F)(F)F)c2)C(C(=O)OC)=C1C ?
697 NFkB inh: -6.9; Jurkat NFkB inh: 3.6; Beta cell apopt: 8.3; Mdm2-MdmX inh: 56.8*; A1 inh: 0.2; NTR1 ag: -1.7; Mdm2 MdmX conf: 33.2; FLuc counter: 60.3*

What do the screens show for `CSc1ccc(/C=N/NC(=O)CNc2cccc3ccccc23)cc1`?
697 NFkB inh: 23.2; Jurkat NFkB inh: 0.0; Beta cell apopt: -5.5; Mdm2-MdmX inh: 27.2; A1 inh: -0.2; NTR1 ag: 3.5

What do the screens show for `C/C(=N\NC(=O)C(c1ccccc1)c1ccccc1)c1ccc(O)cc1`?
697 NFkB inh: -14.5; Jurkat NFkB inh: -7.7; Beta cell apopt: -5.6; Mdm2-MdmX inh: 12.7; A1 inh: -0.8; NTR1 ag: 1.9

Results for CCCCN1CCNC[C@H]1Cc1ccc(O)cc1 ?
697 NFkB inh: 26.0; Jurkat NFkB inh: -3.0; Beta cell apopt: 6.1; Mdm2-MdmX inh: 4.8; A1 inh: 0.3; NTR1 ag: -1.9

Results for O=C(/C=C/c1ccc2ccccc2n1)N1CCN(S(=O)(=O)c2ccccc2F)CC1 ?
697 NFkB inh: 15.4; Jurkat NFkB inh: 11.4; Beta cell apopt: -0.6; Mdm2-MdmX inh: 75.6*; A1 inh: 1.1; NTR1 ag: 1.5; Mdm2 MdmX conf: 79.8*; FLuc counter: 25.5

Results for COc1ccc(N(C(=O)c2ccncc2)S(=O)(=O)c2ccccc2)cc1 ?
697 NFkB inh: 4.4; Jurkat NFkB inh: 8.4; Beta cell apopt: -8.3; Mdm2-MdmX inh: 18.3; A1 inh: 0.3; NTR1 ag: 1.7

How did COC(=O)c1ccc(COc2cc(O)c3c(c2)OC(C)(C)CC3=O)cc1 do in these assays?
697 NFkB inh: -25.7; Jurkat NFkB inh: -1.2; Beta cell apopt: 4.9; Mdm2-MdmX inh: 24.3; A1 inh: -2.1; NTR1 ag: 2.0

Results for O/N=C/c1ccc2cccc(OCc3ccccc3)c2n1 ?
697 NFkB inh: -4.8; Jurkat NFkB inh: -2.3; Beta cell apopt: -3.1; Mdm2-MdmX inh: 16.0; A1 inh: 0.1; NTR1 ag: 3.4

Results for O=P(c1ccccc1)(c1ccccc1)c1nc(-c2ccccc2)oc1NCc1ccccc1 ?
697 NFkB inh: 17.6; Jurkat NFkB inh: 4.1; Beta cell apopt: -3.9; Mdm2-MdmX inh: 60.4*; A1 inh: -1.7; NTR1 ag: 5.2; Mdm2 MdmX conf: 4.7

Results for COc1cc(SC)ccc1C(=O)Nc1ccon1 ?
697 NFkB inh: -53.8; Jurkat NFkB inh: -41.6; Beta cell apopt: 0.7; Mdm2-MdmX inh: -89.1; A1 inh: 0.1; NTR1 ag: 0.0

What do the screens show for `O=C1c2ccccc2C(=O)c2c1cccc2-n1nnc2ccccc21`?
697 NFkB inh: 5.5; Jurkat NFkB inh: 11.8; Beta cell apopt: -8.1; Mdm2-MdmX inh: 14.4; A1 inh: -0.4; NTR1 ag: 0.7

How did Fc1ccc(Oc2nc(-c3ccccn3)nc3ccccc23)cc1 do in these assays?
697 NFkB inh: -35.4; Jurkat NFkB inh: -10.0; Beta cell apopt: 76.6*; Mdm2-MdmX inh: 56.9*; A1 inh: -0.9; NTR1 ag: 4.8; Mdm2 MdmX conf: 5.5

How did COc1ccc(C(=O)CCC(=O)Nc2ccc(N3CCN(C)CC3)cc2)cc1OC do in these assays?
697 NFkB inh: 8.1; Jurkat NFkB inh: -4.0; Beta cell apopt: 0.7; Mdm2-MdmX inh: 2.0; A1 inh: 0.7; NTR1 ag: 1.2

Results for CC(=O)c1c(C)[nH]c(C(=O)Nc2nc(-c3ccc(-c4ccccc4)cc3)cs2)c1C ?
697 NFkB inh: -4.0; Jurkat NFkB inh: -10.5; Beta cell apopt: 43.7; Mdm2-MdmX inh: 87.5*; A1 inh: -1.5; NTR1 ag: 36.6; Mdm2 MdmX conf: 43.9*; FLuc counter: 100.2*

What do the screens show for `Cc1ccc(NC(=O)CSc2nc3ccccc3c(=O)n2CCCN2CCCCC2)cc1C`?
697 NFkB inh: -13.2; Jurkat NFkB inh: -5.9; Beta cell apopt: 7.2; Mdm2-MdmX inh: 74.6*; A1 inh: 0.3; NTR1 ag: 22.3; Mdm2 MdmX conf: 40.4*; FLuc counter: 61.6*

Assay outcomes (PubChem BioAssay)
